Source: ChEMBL document CHEMBL4513216, “Probing the Open Global Health Chemical Diversity Library for Multistage-Active Starting Points for Next-Generation Antimalarials” (ACS Infect Dis, 2020)
Out of some 69,000 compounds screened, about 8,600 (12%) showed an effect of 50% or more. This excerpt belongs to a sample that is enriched for strong results.

tested on: Plasmodium berghei; experiment: Screen against P. berghei liver stage (PbLuc), transformed with Luciferase, at 10uM; type: functional, HepG2; details: tested at 10 uM

Compound | INHIBITION [%]
COCCCNS(=O)(=O)c1cccc(CSC)c1 | -15.7
Cc1nc(N)cc(NCc2csc(N(C)C)n2)n1 | -84.1
O=C(Cc1ccc(F)cc1F)NCC(=O)Nc1ccccn1 | 45
CSc1nc2ccsc2c(=O)n1CC(=O)NC1CCCCC1 | 26.6
Cc1ccc(CC(=O)N2CCC(Nc3cccnn3)CC2)s1 | -58.0025
CCOCC(=O)N1CCC(C)(c2nccs2)CC1 | 38.05
CNc1cc2c(nn1)CCN(C(=O)c1ccc(-n3cccn3)nc1)C2 | 35.7
CN(Cc1ccccc1NCc1cccnc1)C(=O)c1cccs1 | 49.3
CCn1c(CN(C)Cc2cnc(C)s2)nc2cc(F)ccc21 | -2.09
Cc1cccc(CN2CCC3(CCCN(C(=O)N4CCCC4)C3)C2=O)n1 (stereo not drawn) | -29.3
Cc1nnc(N2CCCC2)c(C(N)=O)c1C | 6.24
Cc1cc(C)n(-c2ccccc2NC(=O)NCCS(=O)(=O)CC(C)C)n1 | 32.5
O=C(OCC1CCCN(C(=O)c2ccccc2)C1)c1cscn1 (stereo not drawn) | 10.6
O=C(NCc1cncc2c1CCN(Cc1ccoc1)C2)C1CC1 | 5.96
Cn1ncc2c1NC(=O)CC2c1ccc(F)cc1 (stereo not drawn) | 3.46
CCCN1CCC(c2nc3ccc(C)cn3n2)CC1 | 29.4
COc1ccc(CN2CC[C@@H](O)[C@@H]2Cc2ccccc2)cc1 | -23.7
Cc1ccc(C2(O)CCN(C(=O)c3sccc3S(N)(=O)=O)CC2)nc1 | -11.3
Cc1cc(CN2C[C@@H](C)[C@@]3(CCN(C)C3=O)C2)oc1C | 65.9
CN(C)c1ccc(C(=O)N2CCN(CC(O)C(C)(C)C)CC2)nn1 (stereo not drawn) | 7.12
Cc1cc(C)nc(CN(C)C(=O)C(c2cccnc2)N2CCCC2)c1 (stereo not drawn) | 61.9
CNC(=O)[C@H]1C[C@H]2OCC[C@H]2N(CCOc2ccc(Cl)cc2)C1 | -52.3

Compound | INHIBITION [%]
Cc1cc(NC(=O)C2CCN(c3nnc(C)c(C)c3C#N)CC2)no1 | 19.4
CC(C)(O)c1cn(C[C@H]2C[C@@H]3CCN2C[C@@H]3C(=O)N2CCOCC2)nn1 | -0.473
Cc1ccc2c(c1)SCC(=O)N2CC(=O)N1CCC[C@H]1c1nc(C)no1 | 74
Cc1ccc(C(=O)NS(=O)(=O)c2c(Cl)cccc2Cl)c(=O)[nH]1 | 19.4
CN(CCNC(=O)c1cccnc1)S(C)(=O)=O | 30.9
CCNC(=O)Nc1ccc(N2CCC(OC)CC2)c(C(F)(F)F)c1 | 89.6
CSCC(CCO)NC(=O)Nc1cccc(Br)c1C (stereo not drawn) | 36.8
Cc1cccc(C(=O)N2CCN(CCC(C)C)CC2)n1 | 50.3
CC(C)(C)OC(=O)NC1CCCN(Cc2cccs2)C1 (stereo not drawn) | 16.5
Cc1ccoc1C(=O)N1CCn2cc(CN3CCCC3)nc2C1 | 28.7
Cc1ccc(F)c2c1N(C(=O)Cc1c(C)nn(C)c1C)CCC2 | -19.1
COc1ccc2c(c1)CCCN2C(=O)CN1CCOC(C)C1 (stereo not drawn) | 50.9
c1cnn(Cc2cnc3n2CCN(CC2CCCCC2)C3)c1 | 59
COc1ccc(C2CCN(Cc3cscn3)CC2)cc1 | 37.7
CCNC(=O)N(C)Cc1ccc(SC)c(OC)c1 | 55.1
CN(C)S(=O)(=O)c1ccc(-c2nc(C#N)c(NC(C)(C)C)o2)o1 | 16
COCCNC(=O)C(C)n1nc(-c2ccco2)cc(N)c1=O (stereo not drawn) | 42.6
Cc1cccc(CN2CC[C@@H]3[C@@H]2CCN3C(=O)c2cnoc2C)n1 | -17
Cn1ccnc1Sc1ncc(C(=O)N2CCCCC2)cc1Cl | 27.6
O=C(COc1coc(CN2CCCCC2)cc1=O)c1ccc(Cl)cc1 | 38.3
CCN(c1ccsc1C(=O)N1CCC(C)CC1)S(=O)(=O)c1ccccc1 | -8
CCN1C(=O)CCCC12CCCN(C(=O)c1ccoc1C)C2 (stereo not drawn) | 32.1

Compound | INHIBITION [%]
Cn1cnc2cc(C(=O)NS(=O)(=O)c3ccccc3Cl)ccc21 | -32.1
Cn1ccnc1-c1cnn(CC(=O)Nc2ccnn2C)c1 | 62.4
CCCOc1c(CNC2CCSC2)cccc1OC (stereo not drawn) | 4.87
COc1cc(CC2CC(C(N)=O)=NO2)cc2c1OCO2 (stereo not drawn) | 16.3
CCc1ccc(CN2CCCCC2c2n[nH]cc2-c2cc(C)no2)cc1 (stereo not drawn) | 66.6
NCC1Cc2cc(-c3nccc(N4CCC(O)CC4)n3)cc(Cl)c2O1 (stereo not drawn) | 43.9
O=C(O)c1ccc(S(=O)(=O)Nc2ccccc2CC(F)(F)F)c(F)c1 | 53.3
CCOc1ccc2cc(C(=O)NCCNc3ccc(C)nn3)[nH]c2c1 | -21.9
Cc1ccc2oc(CN3CCC(C(=O)O)(n4ccnc4)CC3)c(C)c2c1 | -23.5
O=C(O)c1cc(S(=O)(=O)N2CCOc3ccccc32)ccc1Br | 2.7
COc1ccc(-c2cc3nc([C@H](C)NC(=O)C4CC4)nn3cn2)cc1 | -5.71
c1ccc(N2CCCC2)c(NCc2ccncc2)c1 | 75.7
O=C(C1CCCCC1)N1CCC2(CC1)CNCc1ccccc12 | 61.5
CC(=O)N1CCCN(CCCSCc2ccccc2)CC1 | 15.7
CC(C)(O)C1CCCN(C(=O)Nc2nc(-c3ccccc3)ns2)C1 (stereo not drawn) | -62.8
CNc1ccc(CC2CCCN(C(=O)c3scnc3C)C2)nn1 (stereo not drawn) | 26.3
O=C(NCc1cccs1)c1[nH]nc2c1CS(=O)(=O)CC2 | -22.3
CC1(C)CN(Cc2csc(CS(C)(=O)=O)n2)Cc2ccccc21 | 60.8
Fc1ccccc1CC1CCN(Cc2nccs2)CC1 | -131
O=C(Nc1cccc(CNCc2ccsc2)c1)C1CC1 | 21.8
CN(CCCSc1ccccc1)C(=O)Cn1ncc(N(C)C)cc1=O | 31.7
CCOC1COC2(CCN(S(=O)(=O)c3cccc(C)c3)CC2)C1 (stereo not drawn) | 27.6

Compound | INHIBITION [%]
CCn1ccc(NC(=O)c2cc(C)on2)n1 | -9.21
CCS(=O)(=O)c1ccccc1N1CCC(NC(=O)C2CC2)CC1 | -9.37
CCN(CC)S(=O)(=O)N1CCCC(c2nccn2Cc2cccnc2)C1 (stereo not drawn) | 15.2
CCOCCCNC(=O)CN(c1ccc(F)c(F)c1)S(C)(=O)=O | 43.3
CC(C)NC(=O)C[C@@H]1CCNC[C@@H]1Cc1cc(-c2ccccc2)on1 | 59.8
O=C(Nc1ccccc1)N1CCC2(CC(=O)N(c3ccsc3)C2)C1 (stereo not drawn) | -12.2
Cc1ccc(C2CN(C(=O)NCc3nnc4ccccn34)CCO2)o1 (stereo not drawn) | 61.3
Cc1noc(C)c1CN(C)C(=O)CCOc1ccc(Cl)cc1 | 2.65
Cc1cnc(-n2cnnc2)c(-c2cccc3c2CCNC3)c1 | 53.3
CNc1ncc(C(=O)N[C@H]2CN(CCCSC)C[C@@H]2C2CC2)cn1 | 1.71
CSCc1ccc(C(=O)NCCCNc2ccc(C(F)(F)F)cn2)cc1 | 60.95
Cc1nc(NCC2CC2)nc2c1COCC21CCN(C)C1 (stereo not drawn) | 31.3
Cc1ccccc1C1(C(=O)NCCN(C)C)CCOCC1 | 18.9665
CSCC(=O)NC1(c2cccc(Cl)c2)CC1 | 8.41
CCCN1C[C@@H]2CC[C@H]1CN(Cc1ccc(Cn3cccn3)cc1)C2 | -27.5
Cn1cccc1C(=O)N[C@@H]1CN(CC2CC2)[C@@H]2COC[C@@H]21 | 0.547
O=C1NCCN2CCN(C(=O)Nc3ccc(-c4ccccc4)cc3)CC12 (stereo not drawn) | 18.6
Cc1cccc(OCCNC(=O)CN2CCCC2c2noc(C)n2)c1 (stereo not drawn) | 6.905
Cc1noc(C)c1CC(=O)NCCN1CCN(S(C)(=O)=O)CC1 | -47.8
O=C(c1cnc(C2CC2)nc1O)N1CCN(Cc2ccccc2F)CC1 | -0.554
CCc1nc2n(n1)CC(NCC(=O)Nc1oc(C)c(C)c1C#N)CC2 (stereo not drawn) | -13.5
Cc1ccccc1C(=O)CN1C(=O)c2ccccc2CS1(=O)=O | 10.1

Compound | INHIBITION [%]
O=C(NC1CCCN(c2ccccc2Cl)C1)c1ccc(=O)[nH]n1 (stereo not drawn) | 28.7
Cc1ccsc1CN(Cc1ncccc1C(=O)O)C1CC1 | 31.9
Cn1nc(C(=O)NC2CCCCC2)cc1NC(=O)C1CC1 | 53.5
COc1cc(NCc2ncc[nH]2)ccc1Br | 74.4
Cc1ccncc1NC(=O)C1CSc2ncc(C)c(=O)n2C1 (stereo not drawn) | 43.8
CC(Nc1cccc2c1OCCO2)C(=O)Nc1ccc(S(N)(=O)=O)cc1 (stereo not drawn) | -24.9
O=C(c1ccc(Br)o1)N1CCN(Cc2ccc(F)cc2)CC1 | 62.5
CC(Cn1cc(Br)cn1)C(=O)Nc1ccncc1 (stereo not drawn) | -24.7
CCOCc1nn(CC2CC2)c2c1CN(Cc1ccco1)CC2 | 12.4
COc1ccccc1N1CCN(C(=O)CCn2ccc(C)n2)CC1 | 16.2
CCn1cc(CN2CCC(c3nnc(CN(C)C)n3CC)CC2)cn1 | 15.1
Cc1ccc(CN2CCC3(CC2)CCN(Cc2ccoc2)CC3)cc1 | -34.6
COc1cccc(CNCC2CCN(CC(C)O)CC2)c1OC (stereo not drawn) | 7.85
N#CCCN(CCC#N)C(=O)CN(C1CC1)C1CCc2ccccc21 (stereo not drawn) | -40.5
CCOC(=O)[C@@H]1[C@@H](c2ccccc2)CN2CCN(C(C)=O)C[C@H]12 | 51
CNC(=O)[C@@]12CCO[C@@H]1CCN(Cc1scnc1C)C2 | 19
CC(CN(C)C(=O)c1cn(C)nc1-c1ccc(F)cc1F)C(=O)O (stereo not drawn) | 24.4
Cc1nsc(C(=O)NCCc2cccs2)n1 | -12.1
COc1ccc(CCN2CC(n3nc(C)cc3C)C2)cc1 | -6.61
CNC(=O)C1CN(Cc2cc(C)on2)CCN(C(C)=O)C1 (stereo not drawn) | -21.6
